Screening data (PubChem)
RGS12 GoLoco inh: blocks human Gai1 binding to RGS12 GoLoco peptide, red readout; P63096; Gai1:RGS12 GoLoco peptide FP, rhodamine, 10 min; Potency, µM (titrated, usually from 61.6 µM), without a hit: top-dose activity, negative = inhibition, hits mostly inhibitors; 230,000 compounds, 0.44% hits; AID 880; active = well fitted inhibition curve with a large enough effect, not every such curve was filed as active; inactive = no such curve, though single readings can be large or run the other way; note: nearly all actives have a fitted effect of over 30% in size
Target sequence (P63096 whole entry, looked up): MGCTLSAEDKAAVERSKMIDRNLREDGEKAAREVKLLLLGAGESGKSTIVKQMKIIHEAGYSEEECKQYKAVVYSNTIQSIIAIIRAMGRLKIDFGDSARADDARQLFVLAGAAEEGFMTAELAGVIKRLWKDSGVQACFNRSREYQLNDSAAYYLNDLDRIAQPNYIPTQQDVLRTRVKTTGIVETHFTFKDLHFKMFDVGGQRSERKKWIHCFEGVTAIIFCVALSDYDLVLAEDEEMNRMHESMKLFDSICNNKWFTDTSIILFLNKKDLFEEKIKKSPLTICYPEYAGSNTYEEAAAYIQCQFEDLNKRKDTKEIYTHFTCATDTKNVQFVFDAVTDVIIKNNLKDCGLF
TR SRC2 fluor cs: alters Texas Red total fluorescence, flagging assay interference; Potency, µM (titrated, usually from 106 µM), without a hit: at the top dose fluorescence change, negative = quenching; TRb/SRC2 Texas Red total fluorescence interference; 280,000 compounds, 0.29% hits; active = well fitted curve in either direction with a large enough effect; inconclusive = small, poorly fitted or top-dose-only effect
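Human TRβ ligand-binding domain (0.6 uM) and Texas Red SRC2 peptide (20 nM) in Tris buffer with 1 uM T3 and 5% DMSO were incubated with pinned compound for 5 hr at ambient temperature. Total fluorescence was computed as S + 2P (555/632 nm).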
TRb SRC2 PPI: TRbeta-SRC2 interaction inhibition; AID 1469; Potency, µM (doses to about 106 µM), for the others: at the top dose activity change, negative = inhibition, hits mostly inhibitors; TRbeta-SRC2 peptide binding, fluorescence polarization; receptor liganded with 1 µM T3; 280,000 compounds, 0.065% hits;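 note: plate controls were bound peptide for no effect and peptide without receptor for full effect; nearly all actives have a fitted effect of over 50% in size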
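A fluorescence polarization screen tested compounds at multiple concentrations against complex formation between 0.6 uM TRb ligand-binding domain and 20 nM Texas Red SRC2 peptide, with 1 uM T3 present; readout after 5 hr.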
Tau fibril FP: blocks human tau fibril formation measured by polarization; K18 P301L tau heparin fibrillization, Alexa594 FP, 6 h; Potency, µM (doses to about 57.7 µM), without a hit: at the highest dose activity, negative = inhibition, hits mostly inhibitors; P10636; 280,000 compounds, 0.39% hits; note: nearly all actives have a fitted effect of over 55% in size
Target sequence (P10636 561-689 P618L limits assumed): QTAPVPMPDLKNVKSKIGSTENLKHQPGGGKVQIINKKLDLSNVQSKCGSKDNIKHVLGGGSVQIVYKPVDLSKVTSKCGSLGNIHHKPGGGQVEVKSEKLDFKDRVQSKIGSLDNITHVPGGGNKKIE
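Recombinant K18 P301L […], labeled with Alexa 594 at 0.24 uM over 15 uM unlabeled; heparin inducer 20 uM final; 37 C, 6 hr; FP endpoint.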
Tau ThT inhib: inhibitors of human tau fibril formation, thioflavin T binding | P10636 | recombinant tau K18 P301L, heparin-induced fibrillization, ThT fluorescence | Potency, µM (highest dose often 57.4 µM), for the others: at the top dose activity, negative = inhibition, most hits filed as inhibitors | 270,000 compounds, 2.1% hits; note: nearly all actives have a fitted effect of over 55% in size
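In this qHTS, human K18 P301L tau is incubated with compound and heparin for 6 hr at 37 C, and Thioflavin T fluorescence then reports fibril load.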
Tau fluor cs: counter-screen for tau fibril formation inhibitors | AID 1463 | 280,000 compounds, 0.93% hits | Potency, µM (highest dose often 57.7 µM), for inactives: at the top dose activity change, negative = decrease | tau K18 P301L Alexa594 fluorescence, heparin fibrillization; note: nearly all actives have a fitted effect of over 55% in size
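Human tau K18 P301L (15 uM unlabeled, 0.24 uM Alexa 594-labeled) in 100 mM sodium acetate pH 7 with 20 uM heparin, 6 hr at 37 C. ThT 30 uM added, 1 hr ambient; Alexa 594 FP and total fluorescence read at 555/632 nm.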
Starred values were filed as active, the others as inactive; i = inactive; ? = inconclusive; · = not tested or not shown; ! = not confirmed by another sample; [ ] = dose if it differs, or a comment. Compounds with a hit are over-represented: about 3.2% of the library has one in this group of screens. Unless noted, calls come from the whole dose curve; as a rule, active = well fitted curve in the direction sought with a large enough effect; inconclusive = small, poorly fitted or top-dose-only effect, or another doubt; inactive = no such curve, though single readings can be large; an effect the other way counts as inactive or inconclusive. Unless noted, % is set by controls: 0 for no effect and ±100 for the full control effect; potency is the fitted concentration of half-maximal effect.

SMILES	RGS12 GoLoco inh	TR SRC2 fluor cs	TRb SRC2 PPI	Tau fibril FP	Tau ThT inhib	Tau fluor cs
N#CC1CC(c2ccc([N+](=O)[O-])cc2)=NN1c1ccc([N+](=O)[O-])cc1 (stereo not drawn)	19%	1%	1%	13%	3.2µM*	?
COc1ccc(-c2nnc3n2N=C(c2ccccc2OC)CS3)c(OC)c1	·	-1%	1%	·	·	·
CCCC1Nc2ccc(C(=O)O)cc2C2C=CCC12 (stereo not drawn)	34%	8%	3%	?	22µM*	?
CC(=O)C1=C(c2cccc([N+](=O)[O-])c2)N(C(C)=O)n2c(C)nnc2S1	-4%	-7%	-5%	?	3.5µM*	-29%
Cc1c(NC(=O)/C(C#N)=C/c2ccc(-c3cccc(Cl)c3)o2)c(=O)n(-c2ccccc2)n1C	9%	-1%	6%	8%	13µM*	-7%
COCCNC(=O)C1CCC(CNS(=O)(=O)c2ccc3c(c2)CC(C)N3C(C)=O)CC1 (stereo not drawn)	·	-4%	7%	1%	-2%	-3%
O=C1NC(=Nc2ccc(O)cc2)S/C1=C\C=C\c1ccco1	-83%	-13%	1%	?	1.6µM*	?
Cc1cc(C)c(NC(=O)C(C)n2nnc3sc(-c4ccccc4)cc3c2=O)c(C)c1 (stereo not drawn)	·	-1%	-5%	-15%	?	-8%
O=C1C(=C2CCCCC2)SC(=S)N1Cc1ccco1	8%	0%	-1%	?	25µM*	-21%
Cc1cccc2sc(N(Cc3cccnc3)C(=O)CCS(=O)(=O)c3ccccc3)nc12	·	0%	-3%	-6%	-14%	-7%
O=C(N/N=C/c1cc([N+](=O)[O-])cc([N+](=O)[O-])c1O)/C(=C\c1cccs1)NC(=O)c1ccccc1	i	-9%	3%	13%	13µM*	-9%
CN1c2ccccc2N(C)C1(C)c1cccc2ccccc12	4%	8%	-1%	?	16µM*	-28%
O=C(Nc1nnc(S(=O)(=O)Nc2ccccc2)s1)c1ccccc1Cl	·	-1%	-3%	-2%	?	-20%
C[C@H](NC(=O)[C@@H](Cc1c[nH]c2ccccc12)NC(=O)[C@@H](N)Cc1cnc[nH]1)C(=O)N[C@@H](Cc1c[nH]c2ccccc12)C(=O)N[C@H](Cc1ccccc1)C(=O)N[C@@H](CCCCN)C(N)=O	·	2%	6%	·	·	·
CCOC(=O)CN1C(c2ccc(O)cc2)Nc2ccc(Br)cc2C1c1ccccc1 (stereo not drawn)	6%	0%	2%	?	?	7.1µM*[quencher]
NC(N)=Nc1nc2ccc([N+](=O)[O-])cc2[nH]1	0.35µM*!	-3%	2%	6%	?	-7%
COc1ccc(C(c2c(C)[nH]n(C(N)=S)c2=O)C(C#N)C#N)cc1 (stereo not drawn)	-3%	-1%	-6%	?	?	-26%
Cc1cc(O)c2c(c1)C(=O)c1cccc(O)c1C2=O	4%	0%	-9%	-1%	?	-10%
COC(=O)c1c(-c2cccs2)csc1NC(=O)c1cccc(Cl)c1	·	1122µM*[quencher]	?	?	?	-25%
O=C1N=c2ccccc2=C1c1sc(NS(=O)(=O)Cc2ccccc2)nc1O	1%	-7%	3%	6%	7.9µM*	-20%
Cc1ccc2nc(N3CCN(C(=O)C4COc5ccccc5O4)CC3)sc2c1 (stereo not drawn)	·	-1%	-4%	-8%	?	-17%
O=C(O)c1cc(-c2ccncc2)nc2ccccc12	4%[14.2 µM]	·	·	·	·	·
CN1/C(=C\C(=S)NC(=O)c2cccc(Br)c2)C(C)(C)c2ccccc21	·	5%	12%	11%	7.1µM*	9%
O=C(/C=C/c1ccc(O)cc1)c1ccc(O)cc1O	5%	-8%	14%	8%	10µM*	?
COc1cc(/C=C2\C(C)=C(C#N)c3nc(N)c(C#N)c(C)c32)ccc1OCC(=O)O	89%	?	11%	?	14µM*	?
SMILES	RGS12 GoLoco inh	TR SRC2 fluor cs	TRb SRC2 PPI	Tau fibril FP	Tau ThT inhib	Tau fluor cs
Cc1cc(C)c(C)c(C(=O)c2ccccc2C(=O)O)c1C	11%	-4%	-4%	-2%	-1%	6%
Cc1cc(=O)n(C(C)C(=O)N2CCCc3ccccc32)c2c1c(C)nn2-c1ccccc1 (stereo not drawn)	·	?	-14%	4%	-17%	-16%
O=C(O)c1ccccc1Cc1ccccc1	·	0%	-10%	·	·	·
COc1cc(/C=C2/SC(=Nc3ccc(O)cc3)NC2=O)cc(OC)c1O	88%	-13%	5%	15%	?	-1%
COc1ccc(OC)c(Nc2nc(-c3sc(NC(=O)C(C)(C)C)nc3C)cs2)c1	-3%	-1%	5%	14%	?	14µM*[quencher]
CN/N=C(\Cc1nc2ccccc2[nH]1)c1ccc([N+](=O)[O-])cc1	12%	-2%	-5%	6%	13µM*	?
COc1ccc(-c2cc(C3CCN(c4ccc(C(C)=O)cc4[N+](=O)[O-])CC3)[nH]n2)cc1	4%	-4%	2%	-6%	3.5µM*	?
COC(=O)NC(/C(C(=O)OC)=C(\C)NCc1ccccc1)c1ccccc1 (stereo not drawn)	·	-13%[11.2 µM]	7%[11.2 µM]	-1%[11.6 µM]	-11%[11.5 µM]	-11%[11.6 µM]
C=Cc1ccc(CSc2nc(-c3ccc(C)cc3)nc3c2Cc2c(CO)cnc(C)c2O3)cc1	·	-3%	-1%	14%	12%	11%
O=C1C(Cl)=C(Sc2nnc3c4ccccc4c4ccccc4c3n2)C(=O)c2ccccc21	-7%[14.2 µM]	·	·	·	·	·
Nc1nc(-c2ccccc2)c(N=Nc2ccccc2Cl)s1	2%	-1%	-1%	?	5µM*	4.5µM*[quencher]
CCc1ccc2oc(-c3cc(NC(=O)c4cc(OC)c(OC)c(OC)c4)ccc3O)nc2c1	·	26%	?	-1%	-11%	?
Cc1ccc(CNC(=O)c2cc(=O)c3cc(C)cc(C)c3o2)cc1	·	4µM*[quencher]	-14%	?	-11%	-18%
O=C(OC1Cc2c(O)cc(O)cc2OC1c1cc(O)c(O)c(O)c1-c1c(C2Oc3cc(O)cc(O)c3CC2OC(=O)c2cc(O)c(O)c(O)c2)cc(O)c(O)c1O)c1cc(O)c(O)c(O)c1 (stereo not drawn)	25%	-28%	6%	?	25µM*	14µM*[quencher]
Cc1c(N=NC2=C(O)CCCC2=O)c(=O)n(-c2ccccc2)n1C	18µM*	-3%	4%	?	14µM*	-28%
COc1cccc(C(=O)C(C#N)=C(SC)SC)c1	-8%	-1%	-2%	?	25µM*	-19%
COc1ccc2c(c1OC)C(=O)N1N=C(c3ccc(-c4ccccc4)cc3)CC21 (stereo not drawn)	6%	-1%	9%	-2%	?	-2%
COc1ccc(OC)c(NC(=O)CSC2=Nc3ccccc3C3=NC(CC(=O)NCc4ccc5c(c4)OCO5)C(=O)N23)c1 (stereo not drawn)	·	-10%	-3%	?	?	-16%
O=C1NC(c2ccc(Br)cc2)Nc2sc3c(c21)CCC3 (stereo not drawn)	21%	5%	2%	?	?	-22%
NC(=O)C(=CNc1nc(-c2ccc(Cl)c(Cl)c2)cs1)C(N)=O	-6%	-9%	-3%	-9%	16µM*	16µM*[quencher]
